Experimental data: the supplement of paper PMC9334596
Several values for one entry are separate records, joined by “and”; a condition that tells them apart may be missing. Equal values may be shown once. The full ranking holds about 5,300 compounds; the median of “PER2::LUC luminescence relative to vehicle control” is about 0.96, and the highest 2% start at about 1.3. This is one part of a sample in which the highest values are shown more often than they occur.

System: mPer2Luc MEF
Experiment: PER2::LUC luminescence relative to vehicle control (fold of vehicle); higher = higher PER2::LUC reporter signal
Settings: 10 µM
Method in brief: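 In 384-well plates, ~3000 mPer2Luc reporter mouse embryonic fibroblasts per well were cultured in DMEM with 10% FBS at 37 °C and 5% CO2 for 48 h before compounds from commercial libraries were added at 10 μM. ONE-Glo luciferase readings were taken 24 h and 30 h after treatment. Each value is PER2::LUC luminescence given as fold of vehicle control.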

Row | Structure (SMILES) | PER2::LUC luminescence (time after treatment 24 h) | PER2::LUC luminescence (time after treatment 30 h)
1 | O=S(=O)(O)c1cc(N=C=S)ccc1/C=C/c1ccc(N=C=S)cc1S(=O)(=O)O | 0.832 | 0.684
2 | CC(Oc1ccccc1)C(=O)N[C@@H]1C(=O)N2[C@@H]1SC(C)(C)[C@@H]2C(=O)O (stereo partly drawn) | 1.02 | 0.902
3 | CC(=O)OC1CCC2(C)C(=CCC3C2CCC2(C)C(C(C)CCCC(C)C)CCC32)C1 (stereo not drawn) | 1.04 | 0.938
4 | NC1CCN(O)C1=O (single isomer, unassigned; (+)) | 0.99 | 0.883
5 | N[C@H](CCC(=O)O)C(=O)O | 1.1 | 1.01
6 | CCCCC/C=C\CCC(=O)N[C@H]1[C@H](Oc2c3cc4cc2Oc2ccc(cc2Cl)[C@@H](O[C@@H]2O[C@H](CO)[C@@H](O)[C@H](O)[C@H]2NC(C)=O)[C@@H]2NC(=O)[C@H](NC(=O)[C@@H]4NC(=O)[C@H]4NC(=O)[C@@H](Cc5ccc(c(Cl)c5)O3)NC(=O)[C@H](N)c3ccc(O)c(c3)Oc3cc(O)cc4c3)c3ccc(O)c(c3)-c3c(O[C@H]4O[C@H](CO)[C@@H](O)[C@H](O)[C@@H]4O)cc(O)cc3[C@@H](C(=O)O)NC2=O)O[C@H](CO)[C@@H](O)[C@@H]1O | 0.886 | 0.953
7 | O=C(NCc1nc2ccccc2c(=O)n1-c1ccc(F)cc1)Nc1ccc(Cl)c(C(F)(F)F)c1 | 1 | 0.929
8 | O=c1cc(-c2ccc(O)cc2)oc2cc(O[C@@H]3O[C@H](CO)[C@@H](O)[C@H](O)[C@H]3O)cc(O)c12 | 1.22 | 1.43
9 | O=c1c(O)c(-c2ccccc2)oc2cc(O)ccc12 | 1.13 | 1.18
10 | O=c1c(N=Nc2ccc(CS(=O)(=O)O)cc2)c(-c2ccc(C[N+](=O)[O-])cc2)[nH]n1-c1ccccc1 | 1.09 | 1.08
11 | O=C([O-])CN1CCN(CC(=O)[O-])CCN([C@H](CO)[C@H](O)CO)CCN(CC(=O)[O-])CC1.[Gd+3] (racemic) | 1.03 | 1.04
12 | COc1ccnc(C[S+]([O-])c2nc3cc(OC(F)F)ccc3[nH]2)c1OC (stereo not drawn) | 0.944 and 1.32 | 1.01 and 0.991
13 | CCO[C@H]1CN(C2CCC(O)(c3ccc4c(c3)OCO4)CC2)C[C@@H]1NC(=O)CNC(=O)c1cccc(C(F)(F)F)c1 (stereo partly drawn) | 0.97 | 0.88
14 | CC(C)CC[C@@H](O)[C@](C)(O)[C@H]1CC[C@@]2(O)C3=CC(=O)[C@]4(O)C[C@@H](O)[C@@H](O)C[C@]4(C)[C@H]3[C@H](O)C[C@]12C | 1.22 | 1.26
15 | CCS(=O)(=O)N1CC(CC#N)(n2cc(-c3ncnc4[nH]ccc34)cn2)C1 | 1.09 and 0.875 | 1.24 and 1.03
16 | COc1ccc(C(=O)c2ccccc2)c(O)c1 | 1.22 | 1.21
17 | O=C1CN(/N=C/C=C/c2ccc([N+](=O)[O-])o2)C(=O)N1 | 1.04 | 1.01
18 | O=C(OCc1ccccc1)c1ccccc1 | 1.05 | 1.03
19 | O=c1oc2cc(O)ccc2c2oc3cc(O)ccc3c12 | 1.06 | 1.13
